Measurements: PubChem BioAssay AID602252 (Broad Institute, 2012)
Out of some 300,000 compounds screened, about 2,700 (0.9%) were called active.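 Rule for the calls: active = mean inhibition of at least 30% with at least half of replicates also reaching 30%; inconclusive = no clear call, values can overlap the other calls; inactive = the rest.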 The entries come from a sample that favours actives as a whole.

What follows are molecules tested against Golgi-associated PDZ and coiled-coil motif-containing protein (Homo sapiens) (UniProt Q9HD26) (assay: blockade of CAL PDZ-reporter peptide interaction – biochemical, fluorescence polarization, untagged CAL PDZ, HTS, primary screen (AID 602252;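 note: 0% = DMSO neutral control and 100% = excess unlabeled competitor peptide PRC23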)). Settings: purified CAL PDZ, TMR-peptide fluorescence polarization, 1 h; at 24.9 µM; hits give high values.
In the case of `Cc1c(NC(=O)CCCOc2ccccc2)cccc1[N+](=O)[O-]`, the inhibition is reported as 47.4% (active).
In the case of `O=C(c1cc(COc2cccc(C(F)(F)F)c2)on1)N1CCSCC1`, the inhibition is reported as -4.68% (inactive).
With `OC(COc1ccccc1)CN1CCN(c2cccc(Cl)c2)CC1` (stereo not given) the inhibition was -5.9% (inactive).
With `COCCNC(=O)C1CCN(S(=O)(=O)c2ccc3c(c2)OCCO3)CC1` the inhibition was -1.23% (inactive).
`O=C(NCCCc1ccccc1)C1CCC(=O)N(CCc2ccc(Cl)cc2)C1` (stereo not given) was tested, and the inhibition was -3.25% (inactive).
`O=C(Nc1c(Br)cc2c(c1Br)Cc1ccccc1-2)C(F)(F)F` was tested, and the inhibition was -4.34% (inactive).
`O=C(Cn1cnc2cc([N+](=O)[O-])ccc2c1=O)NC(=O)NCc1ccccc1` was tested, and the inhibition was 65.7% (active).
In the case of `O=C(COc1ccccc1F)Nc1nc(-c2ccccn2)cs1`, the inhibition is reported as -7.77% (inactive).
For `Cc1sc2ncnc(N3CCC(C(=O)Nc4ccc(F)cc4Cl)CC3)c2c1C`, the inhibition was -2.24% (inactive).
In the case of `O=C(N/N=C/c1ccc(OC(=O)c2ccccc2Cl)cc1)c1ccc(O)cc1`, the inhibition is reported as -4.63% (inactive).
`CC1CCCCC1NCC(=O)Nc1ccccc1C(=O)Nc1ccccc1` (stereo not given) was tested, and the inhibition was -1.41% (inactive).
For `COc1ccc(Nc2ncnc3sc(C)cc23)cc1`, the inhibition was 0.276% (inactive).
For `CCc1cccc(C)c1NC(=O)COC(=O)CC1CCCC1`, the inhibition was 31.1% (active).
For `O=C(CNC(=O)c1ccc(F)cc1)c1ccccc1`, the inhibition was -6.34% (inactive).
With `CCNC(=S)Nc1ccc(OC(F)(F)F)cc1` the inhibition was -0.766% (inactive).
`O=C(NC1CCCCC1)N1CCc2[nH]c3ccccc3c2C1` was tested, and the inhibition was 73.4% (active).
With `Cc1ccc(C(=O)N2CCCC(c3ccccc3)=N2)cc1` the inhibition was 4.38% (inactive).
In the case of `COc1ccccc1-n1nnnc1SCC(=O)NC(=O)Cc1ccccc1`, the inhibition is reported as 0.182% (inactive).
In the case of `Cc1ccc(OCC(=O)Nc2ccc(S(=O)(=O)Nc3ccccn3)cc2)cc1`, the inhibition is reported as -5.23% (inactive).
`COC(=O)c1ccc(NC(=S)Nc2cccc(C)n2)cc1` was tested, and the inhibition was 52.8% (active).
With `O=C(Nc1ccc(S(=O)(=O)N2CCOCC2)cc1)C1CCN(S(=O)(=O)c2ccc(Cl)cc2)CC1` the inhibition was -10.9% (inactive).
In the case of `CCOC(=O)c1sc2nc(CSc3ccccc3)[nH]c(=O)c2c1C`, the inhibition is reported as 82.4% (active).
In the case of `C=CCC[C@H](Cc1ccc(F)cc1)C(=O)OC[C@@H](NC(=O)[C@@H](CC=C)CC(=O)N[C@H](CO)Cc1ccccc1)C(C)(C)C`, the inhibition is reported as 40.2% (active).
With `CN(c1ccc(C(=O)N2CCc3ccccc3C2)cc1)S(C)(=O)=O` the inhibition was 3.47% (inactive).
In the case of `CN(Cc1ccccc1)C(=O)COc1ccccc1`, the inhibition is reported as 34.5% (active).
In the case of `Cc1ccc(C(=O)C[n+]2cc(-c3ccccc3)n3c2CCCCC3)cc1`, the inhibition is reported as -2% (inactive).
In the case of `COc1ccc(C(=O)NCC(=O)N/N=C/c2ccc([N+](=O)[O-])s2)cc1OC`, the inhibition is reported as 1.89% (inactive).
With `Cc1ccc(CS(=O)Cc2ccc(C(=O)N3CCOCC3)o2)cc1` (stereo not given) the inhibition was 61.7% (active).
With `CCOC(=O)N(Cc1ccccc1)C1CC1` the inhibition was -3.68% (inactive).
For `CC(=NNC(=S)N1CCCCCC1)c1ccccn1`, the inhibition was -1.44% (inactive).
For `COc1ccc(Cl)cc1NC(=O)C1CC(=O)N(c2ccc(F)cc2)C1` (stereo not given), the inhibition was -7.15% (inactive).
In the case of `CCC(CO)Oc1cc(NCc2ccccc2)c2ncn(C3CCCC3)c2c1` (stereo not given), the inhibition is reported as 2.05% (inactive).
For `COc1ccc(-c2oc3ncn(Cc4ccco4)c(=N)c3c2-c2ccc(OC)cc2)cc1`, the inhibition was 36.1% (active).
`CC(C)(C)NS(=O)(=O)NC(=O)C1=C(N2CCCC2)COC1=O` was tested, and the inhibition was -3.4% (inactive).
In the case of `Cc1cc(C(=O)COc2ccc(Br)cc2F)c(C)n1C1CC1`, the inhibition is reported as -6.1% (inactive).
For `Cn1c(CCC(=O)Nc2ccccc2F)nnc1SCC(=O)Nc1ccccc1Cl`, the inhibition was 63.9% (active).
With `Cc1ccc(S(=O)(=O)N2C[C@@H]3CCCC[C@@H]3[C@@H](C)[C@H]2c2cn(Cc3ccccc3)c3ccc(F)cc23)cc1` the inhibition was -5.03% (inactive).
With `COc1ccc(CNC(=O)C2CCN(S(=O)(=O)N3CCOCC3)CC2)cc1` the inhibition was -1.68% (inactive).
`COc1ccccc1N1CCN(/N=C\C(Br)=C\c2ccccc2)CC1` was tested, and the inhibition was 1.35% (inactive).
In the case of `Cc1nc2c(c(C)nn2-c2ccccc2)c(C)c1C`, the inhibition is reported as 45.7% (active).
In the case of `COc1ccc(S(=O)(=O)N2C[C@H]3CON(C)[C@H]3C[C@H]2c2cccc(Br)c2)cc1`, the inhibition is reported as -1.19% (inactive).
With `CCOc1ccc(CCNC(=O)COC(=O)C2CCN(S(=O)(=O)c3ccccc3)CC2)cc1OCC` the inhibition was -1.05% (inactive).
With `CC(C)OC(=O)c1c(NC(=O)c2ccco2)sc2c1CCCC2` the inhibition was -1.93% (inactive).
With `Cc1cc(-n2nc(C)cc2C)n2ncc(-c3ccccc3)c2n1` the inhibition was -1.01% (inactive).
With `O=C1c2oc3ccccc3c(=O)c2C(c2cccc(O)c2)N1c1ccccn1` (stereo not given) the inhibition was -1.77% (inactive).
`Cc1ccc(CNC(=O)C(=O)c2cn(CC(=O)N3CCOCC3)c3ccccc23)cc1` was tested, and the inhibition was -3.01% (inactive).
For `O=C(O)CN1CCN(C(c2ccccc2)c2ccccc2)CC1`, the inhibition was 0.69% (inactive).
For `CC(NCCO)C(=O)C12CC3CC(CC(C3)C1)C2` (stereo not given), the inhibition was 4.83% (inactive).
In the case of `Cc1cccc(OCc2nnc(SCc3nc4cc(C(F)(F)F)ccc4c(=O)[nH]3)o2)c1`, the inhibition is reported as 1.6% (inactive).
For `O=C(O)C(=Cc1ccccc1[N+](=O)[O-])c1ccccc1`, the inhibition was -1.54% (inactive).
For `Oc1ccc(-c2nc3ccccc3nc2-c2ccc(O)cc2O)c(O)c1`, the inhibition was 89% (active).
With `Cc1[nH]n(-c2ccc([N+](=O)[O-])cc2)c(=O)c1C=NCCN1CCN(C(=O)c2ccccc2F)CC1` the inhibition was 51.8% (active).
For `CN1CCC(N(C)C(=O)c2ccc(Cl)c(S(=O)(=O)Nc3ccc(Cl)cc3)c2)CC1`, the inhibition was 4.93% (inactive).
For `C=CCOC(=O)N1CCC2CC1c1cc(-c3ccc(OC)cc3)ccc12` (stereo not given), the inhibition was -1.31% (inactive).
For `COc1cccc(C(=O)N2CCCC(CCC(=O)NCc3ccc(F)c(F)c3)C2)c1` (stereo not given), the inhibition was -10.1% (inactive).
For `CCC(C)NC(=O)CN(C1CCCCC1)S(C)(=O)=O` (stereo not given), the inhibition was 7.29% (inactive).
In the case of `COc1ccc(NC(=O)NCc2ccc3c(c2)OCO3)c(OC)c1`, the inhibition is reported as -1.76% (inactive).
`NC(=O)C1(N2CCCC2)CCN(Cc2ccccc2)CC1` was tested, and the inhibition was -1.05% (inactive).
`COc1cc(OC)cc(-c2nnc(N(C)C(=O)c3ccncc3)s2)c1` was tested, and the inhibition was -5.84% (inactive).
For `CCCn1c(=O)c(C(=O)Nc2cc(C)ccn2)c(O)c2ccccc21`, the inhibition was -3.7% (inactive).
With `CN(CCc1ccccc1)C(=O)c1cccc(NC(=O)Cc2ccc([N+](=O)[O-])cc2)c1` the inhibition was 0.702% (inactive).
With `CCCNC(=O)c1c(Cl)cnn1-c1ccc(C)cc1` the inhibition was 4.34% (inactive).
In the case of `C=CC[C@@H](Cc1ccc(F)cc1)C(=O)OC[C@H]1CCCN1C(=O)[C@H](CC=C)CC(=O)N(CCO)Cc1ccccc1`, the inhibition is reported as -2.32% (inactive).
`COc1ccc(S(=O)(=O)N2CCc3ccccc32)cc1C(=O)Nc1cc(S(C)(=O)=O)ccc1Cl` was tested, and the inhibition was -5.31% (inactive).
For `CCOC(=O)c1c(NC(=S)NC(=O)c2ccco2)sc2c1CCCC2`, the inhibition was 58.9% (active).
With `COc1ccc(C(CNC(=O)c2cccc(S(=O)(=O)Nc3ccc(Br)cc3)c2)N(C)C)cc1` (stereo not given) the inhibition was -3.75% (inactive).
With `CCN1CCC(O)(/C=C/c2ccc(C)cc2)C(C(=O)/C=C/c2ccc(C)cc2)C1` (stereo not given) the inhibition was 8.48% (inactive).
For `Cc1ccc(C(=O)Nc2ccc3c(c2)OCCO3)cc1S(=O)(=O)N1CCOCC1`, the inhibition was -4.3% (inactive).
With `COc1ccc(S(=O)(=O)N2CCOCC2)cc1NC(=O)c1ccc(OCC(C)C)c(OC)c1` the inhibition was -4% (inactive).
For `Cc1ncoc1C(=O)NCCC(c1ccccc1)c1ccccc1`, the inhibition was 56.7% (active).
With `Cc1nn(-c2ncccn2)c2c1C(=O)CC(C)(C)C2Br` (stereo not given) the inhibition was 0.781% (inactive).
In the case of `CC(=O)c1ccc(NC(=O)C(C)OC(=O)c2ccc(NS(=O)(=O)c3ccc4[nH]c(=O)[nH]c4c3)cc2)cc1` (stereo not given), the inhibition is reported as -8.65% (inactive).
For `COc1cccc(/C=C2\SC(=N)N(c3ccc(F)cc3)C2=O)c1`, the inhibition was 161% (active).
For `O=C(Cc1cccs1)N/N=C/c1ccc(OCc2ccccc2)cc1`, the inhibition was -1.99% (inactive).
With `CSCCC1NC(=O)N(CC(=O)Nc2cccc(S(=O)(=O)N3CCCCCC3)c2)C1=O` (stereo not given) the inhibition was -13.3% (inactive).
In the case of `CC[C@@H]1CCCCc2ccccc2[C@@H](C(=O)C[C@H](O)CC(C)=O)OC1=O`, the inhibition is reported as 1.2% (inactive).
With `NC(=O)CSc1nnc(NC(=O)c2ccc3ccccc3c2)s1` the inhibition was -4.05% (inactive).
In the case of `O=C(COC(=O)C12CC3CC(CC(O)(C3)C1)C2)NC12CC3CC(CC(C3)C1)C2`, the inhibition is reported as -5.51% (inactive).
`N#CCCN1CCN(S(=O)(=O)c2ccc(S(=O)(=O)N3CCCC3)cc2)CC1` was tested, and the inhibition was 2.13% (inactive).
In the case of `O=C(Nc1ccn(CCCNCc2ccc3[nH]ccc3c2)c(=O)n1)OCc1ccccc1`, the inhibition is reported as -6.18% (inactive).
With `COc1cc(OC)cc(-c2sc3ccc(OC)cc3c2-c2ccc3cc[nH]c3c2)c1` the inhibition was -4.97% (inactive).
With `C[C@H](NC(=O)c1ccccc1)C(=O)OCC(=O)c1c[nH]c2ccccc12` the inhibition was -2.85% (inactive).
For `O=C(NC(=S)Nc1ccc(NC(=O)c2cccs2)cc1)c1ccc([N+](=O)[O-])cc1`, the inhibition was -2.58% (inactive).
In the case of `CC(OC(=O)CCCOc1ccccc1)C(=O)Nc1ccc(Cl)cn1` (stereo not given), the inhibition is reported as -3.1% (inactive).
In the case of `O=C(CSc1nc2ccccc2c(=O)n1Cc1ccc(F)cc1)NCC1CCCO1` (stereo not given), the inhibition is reported as 0.714% (inactive).
In the case of `CC(=O)c1c(C)[nH]c(C(=O)OCC(=O)Nc2cc(S(=O)(=O)N3CCCCC3)ccc2C)c1C`, the inhibition is reported as -0.974% (inactive).
In the case of `CC(C)N(C(=O)[C@H]1C[C@H](CC(=O)NC(C)(C)C)C(=O)N2CCc3c([nH]c4ccc(Cl)cc34)[C@]12C)C(C)C`, the inhibition is reported as 1.76% (inactive).
With `Fc1ccc(NC(=S)N2CCc3[nH]c4ccccc4c3C2)cc1` the inhibition was 0.223% (inactive).
`O=C1c2oc3ccc(Br)cc3c(=O)c2C(c2cccc(F)c2)N1CCO` (stereo not given) was tested, and the inhibition was 3.36% (inactive).
With `CC(C)N(Cc1nnc(-c2ccccc2Br)o1)C(=O)c1cc(Cl)nc2ccccc12` the inhibition was 2.14% (inactive).
